Experimental data reported in the supplement of paper PMC10849652.
Targets with a hit are over-represented here; the source holds about 7,900 in all. About 0.6% of all pairs of compound and target were hits. Values without a mark were called inactive.

Key:
Assay in all cases: log2 fold change, soluble protein after heating vs DMSO (PISA); higher = thermal stabilisation; K562 cells, 10 uM, 30 min; active = over 0.2 and 3.5 SD of the protein, either way, in both replicates (recomputed)
ZNF217 = ZNF217 (UniProt O75362)
Sequence of ZNF217 (O75362 whole entry, looked up): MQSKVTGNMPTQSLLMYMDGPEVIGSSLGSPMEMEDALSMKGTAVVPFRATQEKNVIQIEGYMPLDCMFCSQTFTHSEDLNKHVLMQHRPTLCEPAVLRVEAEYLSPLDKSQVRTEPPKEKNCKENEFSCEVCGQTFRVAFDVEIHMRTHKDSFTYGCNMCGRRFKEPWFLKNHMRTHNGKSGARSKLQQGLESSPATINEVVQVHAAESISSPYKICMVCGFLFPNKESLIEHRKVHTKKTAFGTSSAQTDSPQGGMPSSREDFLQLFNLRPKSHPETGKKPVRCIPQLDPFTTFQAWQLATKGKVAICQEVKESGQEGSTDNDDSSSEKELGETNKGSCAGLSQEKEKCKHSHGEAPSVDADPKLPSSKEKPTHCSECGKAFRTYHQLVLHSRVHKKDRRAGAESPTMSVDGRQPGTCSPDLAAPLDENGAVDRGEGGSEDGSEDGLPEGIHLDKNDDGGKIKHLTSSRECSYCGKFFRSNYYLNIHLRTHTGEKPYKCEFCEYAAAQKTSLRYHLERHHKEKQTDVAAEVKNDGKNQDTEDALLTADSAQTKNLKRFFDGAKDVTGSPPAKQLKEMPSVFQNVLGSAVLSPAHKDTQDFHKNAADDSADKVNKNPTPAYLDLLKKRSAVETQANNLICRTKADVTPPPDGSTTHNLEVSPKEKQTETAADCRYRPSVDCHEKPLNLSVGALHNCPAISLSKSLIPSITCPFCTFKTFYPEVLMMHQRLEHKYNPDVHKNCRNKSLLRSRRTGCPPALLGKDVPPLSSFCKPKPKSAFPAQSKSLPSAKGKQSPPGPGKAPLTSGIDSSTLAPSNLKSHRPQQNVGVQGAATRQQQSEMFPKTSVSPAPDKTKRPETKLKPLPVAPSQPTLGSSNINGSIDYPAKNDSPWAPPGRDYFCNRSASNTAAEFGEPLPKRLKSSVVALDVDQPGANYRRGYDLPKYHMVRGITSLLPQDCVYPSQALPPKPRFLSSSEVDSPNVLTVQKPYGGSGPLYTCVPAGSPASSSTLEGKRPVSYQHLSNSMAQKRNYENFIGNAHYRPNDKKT
Method in brief: (§1)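 K562 cells at 2×10^6 cells/mL were exposed to 10 μM compound for 30 min, then aliquots were heated for 3 min across 48°C-58°C, pooled, and extracted in PBS containing 0.5% NP-40 at 4°C. The supernatant after 21,000xg for 90 min was taken as soluble protein and measured by TMTpro 16plex LC-MS/MS with channel sums equalised. Thermal stability is reported relative to control samples, with values from duplicates. Fold changes are given on a log2 scale.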

ZNF239 = ZNF239 (UniProt Q16600)
Method in brief: as §1

ZNF277 = ZNF277 (UniProt Q9NRM2)
Method in brief: as §1

ZNF511 isoform 1 = ZNF511 isoform 1 (UniProt Q8NB15)
Sequence of ZNF511 isoform 1 (Q8NB15 whole entry, looked up, canonical isoform): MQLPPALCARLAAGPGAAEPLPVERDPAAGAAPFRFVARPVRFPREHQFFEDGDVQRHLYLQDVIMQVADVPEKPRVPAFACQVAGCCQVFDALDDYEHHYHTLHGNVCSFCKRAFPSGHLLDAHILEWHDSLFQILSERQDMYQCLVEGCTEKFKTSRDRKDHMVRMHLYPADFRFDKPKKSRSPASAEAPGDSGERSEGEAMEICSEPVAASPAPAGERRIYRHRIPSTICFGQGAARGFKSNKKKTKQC
Method in brief: as §1

ZNF512 = ZNF512 (UniProt Q96ME7)
Sequence of ZNF512 (Q96ME7 whole entry, looked up): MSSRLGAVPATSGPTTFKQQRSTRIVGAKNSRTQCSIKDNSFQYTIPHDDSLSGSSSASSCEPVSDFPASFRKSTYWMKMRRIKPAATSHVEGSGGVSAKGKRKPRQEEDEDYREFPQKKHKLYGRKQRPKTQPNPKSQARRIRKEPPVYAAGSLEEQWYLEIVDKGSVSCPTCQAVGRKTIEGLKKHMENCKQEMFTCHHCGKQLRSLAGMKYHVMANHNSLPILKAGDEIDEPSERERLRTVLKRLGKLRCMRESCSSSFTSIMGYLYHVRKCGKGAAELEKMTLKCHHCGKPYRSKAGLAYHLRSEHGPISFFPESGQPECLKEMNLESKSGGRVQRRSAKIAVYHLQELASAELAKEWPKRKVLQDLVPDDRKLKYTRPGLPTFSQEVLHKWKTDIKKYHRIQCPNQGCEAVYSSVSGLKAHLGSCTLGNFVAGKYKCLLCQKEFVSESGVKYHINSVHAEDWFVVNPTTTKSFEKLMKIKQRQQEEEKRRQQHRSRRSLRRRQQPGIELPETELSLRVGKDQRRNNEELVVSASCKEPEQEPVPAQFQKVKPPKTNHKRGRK
Method in brief: as §1

ZNF579 = ZNF579 (UniProt Q8NAF0)
Sequence of ZNF579 (Q8NAF0 whole entry, looked up): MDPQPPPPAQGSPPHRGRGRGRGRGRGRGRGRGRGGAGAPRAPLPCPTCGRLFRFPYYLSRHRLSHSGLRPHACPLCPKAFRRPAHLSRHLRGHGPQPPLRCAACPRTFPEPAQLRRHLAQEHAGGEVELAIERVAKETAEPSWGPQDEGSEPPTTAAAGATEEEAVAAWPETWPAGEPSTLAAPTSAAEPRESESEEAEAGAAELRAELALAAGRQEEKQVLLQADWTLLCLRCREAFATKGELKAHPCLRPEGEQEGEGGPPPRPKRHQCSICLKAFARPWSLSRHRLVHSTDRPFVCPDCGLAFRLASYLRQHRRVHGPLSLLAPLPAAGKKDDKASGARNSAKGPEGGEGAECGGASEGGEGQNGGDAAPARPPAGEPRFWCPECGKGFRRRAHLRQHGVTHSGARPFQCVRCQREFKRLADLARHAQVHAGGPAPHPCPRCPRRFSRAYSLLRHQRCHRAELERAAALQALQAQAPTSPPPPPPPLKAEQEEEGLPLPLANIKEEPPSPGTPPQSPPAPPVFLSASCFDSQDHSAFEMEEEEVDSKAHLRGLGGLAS
Method in brief: as §1

ZNF609 = ZNF609 (UniProt O15014)
Sequence of ZNF609 (O15014 whole entry, looked up): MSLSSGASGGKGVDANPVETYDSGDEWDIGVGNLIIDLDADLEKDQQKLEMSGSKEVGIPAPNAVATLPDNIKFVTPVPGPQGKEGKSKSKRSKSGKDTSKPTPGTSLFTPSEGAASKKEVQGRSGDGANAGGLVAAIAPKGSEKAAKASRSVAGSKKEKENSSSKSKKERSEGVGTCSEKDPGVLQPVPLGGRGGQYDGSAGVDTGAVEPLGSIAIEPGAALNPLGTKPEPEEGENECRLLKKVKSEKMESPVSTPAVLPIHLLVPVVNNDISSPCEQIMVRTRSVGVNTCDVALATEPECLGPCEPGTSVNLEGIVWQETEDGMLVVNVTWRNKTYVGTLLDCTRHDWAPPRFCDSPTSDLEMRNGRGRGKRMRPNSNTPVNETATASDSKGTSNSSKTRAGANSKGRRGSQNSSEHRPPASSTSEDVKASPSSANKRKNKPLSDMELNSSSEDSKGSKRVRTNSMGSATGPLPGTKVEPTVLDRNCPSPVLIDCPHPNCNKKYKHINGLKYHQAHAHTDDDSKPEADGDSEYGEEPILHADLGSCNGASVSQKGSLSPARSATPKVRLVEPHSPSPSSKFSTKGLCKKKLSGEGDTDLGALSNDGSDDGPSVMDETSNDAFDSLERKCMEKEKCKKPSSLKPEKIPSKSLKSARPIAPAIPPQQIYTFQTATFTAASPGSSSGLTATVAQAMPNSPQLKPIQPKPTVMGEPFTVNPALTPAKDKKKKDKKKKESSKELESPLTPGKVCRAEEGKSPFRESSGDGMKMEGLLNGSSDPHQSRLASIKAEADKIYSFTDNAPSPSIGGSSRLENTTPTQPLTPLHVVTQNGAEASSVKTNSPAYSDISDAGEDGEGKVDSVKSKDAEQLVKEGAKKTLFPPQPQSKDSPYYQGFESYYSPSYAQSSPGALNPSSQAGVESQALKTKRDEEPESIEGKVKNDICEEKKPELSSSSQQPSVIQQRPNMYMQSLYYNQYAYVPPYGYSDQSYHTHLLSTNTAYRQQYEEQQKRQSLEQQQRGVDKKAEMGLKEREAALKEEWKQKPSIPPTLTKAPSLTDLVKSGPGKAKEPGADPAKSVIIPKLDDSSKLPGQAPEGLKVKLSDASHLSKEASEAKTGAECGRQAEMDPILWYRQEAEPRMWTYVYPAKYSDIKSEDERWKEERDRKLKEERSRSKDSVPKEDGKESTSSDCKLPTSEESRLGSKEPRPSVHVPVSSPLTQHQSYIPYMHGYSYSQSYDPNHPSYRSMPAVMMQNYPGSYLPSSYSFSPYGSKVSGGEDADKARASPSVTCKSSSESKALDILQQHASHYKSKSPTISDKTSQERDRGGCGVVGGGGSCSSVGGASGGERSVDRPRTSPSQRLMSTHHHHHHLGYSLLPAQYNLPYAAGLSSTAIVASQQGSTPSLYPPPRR
Method in brief: as §1

ZNF622 = ZNF622 (UniProt Q969S3)
Sequence of ZNF622 (Q969S3 whole entry, looked up): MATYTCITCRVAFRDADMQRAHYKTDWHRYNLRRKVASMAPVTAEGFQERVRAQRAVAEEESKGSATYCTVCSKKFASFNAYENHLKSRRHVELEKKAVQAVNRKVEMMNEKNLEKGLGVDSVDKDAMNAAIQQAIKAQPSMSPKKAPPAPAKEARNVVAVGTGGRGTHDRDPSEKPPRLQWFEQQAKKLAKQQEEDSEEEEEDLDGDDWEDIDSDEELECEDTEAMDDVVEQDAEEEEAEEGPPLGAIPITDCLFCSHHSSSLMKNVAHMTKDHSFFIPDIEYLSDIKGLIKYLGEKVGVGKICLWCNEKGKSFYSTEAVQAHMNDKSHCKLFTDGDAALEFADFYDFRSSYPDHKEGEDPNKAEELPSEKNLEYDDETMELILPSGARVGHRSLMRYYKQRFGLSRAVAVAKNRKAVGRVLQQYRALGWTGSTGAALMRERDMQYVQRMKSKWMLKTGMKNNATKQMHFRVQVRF
Method in brief: as §1

ZRANB2 = ZRANB2 (UniProt O95218)
Sequence of ZRANB2 (O95218 whole entry, looked up): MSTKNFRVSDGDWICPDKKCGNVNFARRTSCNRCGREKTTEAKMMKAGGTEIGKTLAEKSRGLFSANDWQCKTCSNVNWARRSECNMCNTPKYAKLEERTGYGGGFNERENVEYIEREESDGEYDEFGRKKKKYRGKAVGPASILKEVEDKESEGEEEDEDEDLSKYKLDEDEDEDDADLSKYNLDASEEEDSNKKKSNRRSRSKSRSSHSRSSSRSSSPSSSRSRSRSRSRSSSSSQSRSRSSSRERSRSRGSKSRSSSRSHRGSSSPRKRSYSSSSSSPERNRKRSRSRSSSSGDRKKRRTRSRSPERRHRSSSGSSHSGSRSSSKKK
Method in brief: as §1

ZNF580 = ZNF580 (UniProt Q9UK33)
Sequence of ZNF580 (Q9UK33 whole entry, looked up): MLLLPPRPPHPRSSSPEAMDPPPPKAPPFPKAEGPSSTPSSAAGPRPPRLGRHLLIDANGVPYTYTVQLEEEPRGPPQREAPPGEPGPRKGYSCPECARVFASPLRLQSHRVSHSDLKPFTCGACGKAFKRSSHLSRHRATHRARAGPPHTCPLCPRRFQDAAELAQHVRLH
Method in brief: as §1

Row | Structure (SMILES) | log2 fold change (ZNF217) | log2 fold change (ZNF239) | log2 fold change (ZNF277) | log2 fold change (ZNF511 isoform 1) | log2 fold change (ZNF512) | log2 fold change (ZNF579) | log2 fold change (ZNF609) | log2 fold change (ZNF622) | log2 fold change (ZRANB2) | log2 fold change (ZNF580)
1 | Cc1nc(Nc2n[nH]c3c2CN(C(=O)N[C@H](CN(C)C)c2ccccc2)C3(C)C)c2sccc2n1 | -0.055 | -0.012 | 0.231 | 0.005 | 0.187 | -0.115 | -0.018 | 0.091 | -0.032 | 
2 | O=C(O)c1ccc2c(c1)nc(Nc1cccc(Cl)c1)c1ccncc12 [silmitasertib] | -0.073 | 0.29 | 0.105 | 0.076 | 0.234 | -0.016 | 0.02 | -0.058 | 0.018 | 
3 | NC1(Cc2ccc(Cl)cc2)CCN(c2ncnc3[nH]ccc23)CC1 | 0.197 | 0.117 | -0.319 | 0.079 |  | -0.064 | -0.115 | -0.263 (active) | 0.014 | 0.183
4 | C[C@@H](N)c1ccc(C(=O)Nc2ccnc3[nH]ccc23)cc1 | -0.013 | 0.022 | 0.315 | -0.105 | 0.45 | 0.102 | 0.033 | 0 | -0.043 | 
5 | CC[C@@H]1C(=O)N(C)c2cnc(Nc3ccc(C(=O)NC4CCN(C)CC4)cc3OC)nc2N1C1CCCC1 | 0.029 |  | 0.328 | -0.041 |  | -0.017 | 0.047 | 0.069 | 0.022 | 0.037
6 | CN1CCN(c2nc(C3=C(c4c[nH]c5ccccc45)C(=O)NC3=O)c3ccccc3n2)CC1 [sotrastaurin] | -0.019 | 0.144 |  | 0.001 |  | 0.014 | 0.016 | 0.018 | -0.027 | 0.039
7 | O=C(Nc1nc2ccccc2n1CCN1CCOCC1)c1cccc([N+](=O)[O-])c1 [IRAK-1-4 Inhibitor I] | 0.052 | 0.154 | -0.346 |  |  | -0.096 | -0.031 | 0.004 | -0.008 | 0.051
8 | c1cn2cc(-c3ccc4cn[nH]c4c3)nc(Nc3ccc(N4CCOCC4)cc3)c2n1 [entospletinib] | 0.011 |  | 0.031 | 0.1 |  | -0.14 | -0.111 | 0.021 | 0.037 | 0.004
9 | CNc1nc(-c2ccc3c(N)n[nH]c3c2)cc(N2C[C@@H](C(=O)NC3CCCCC3)CC[C@H]2C)n1 | -0.183 | -0.055 | 0.11 |  |  | 0.089 | -0.004 | -0.019 | -0.066 | 0.128
10 | CCn1cc(-c2ccnc3[nH]c(-c4cccc(CN(C)C)c4)cc23)c(-c2ccc(NC(=O)N(C)C)cc2)n1 | 0.036 | 0.095 | 0.01 |  |  | 0.091 | 0.097 | -0.077 | 0.022 | 0.092
11 | C[C@H](Nc1ncnc2nc[nH]c12)c1cc2cccc(Cl)c2c(=O)n1-c1ccccc1 [duvelisib] | 0.108 | 0.038 | -0.107 |  |  | -0.031 | 0.073 | 0.065 | -0.02 | -0.078
12 | CS(=O)(=O)c1ccc(-c2cnc(N)c(C(=O)Nc3ccccc3)n2)cc1 | -0.037 | -0.06 |  | -0.022 |  | 0.019 | 0.021 | 0.066 | -0.013 | -0.231
13 | Cn1c2cc(S(C)=O)sc2c2cnn(Cc3cccc(N)c3)c(=O)c21 (stereo not drawn) | 0.237 | 0.34 | 0.084 |  |  | 0.008 | 0.021 | -0.061 | -0.006 | 0.259
14 | CON(C)C(=O)N1N=C(c2cc(F)ccc2F)S[C@@]1(CCCN)c1ccccc1 [filanesib] | -0.045 | 0.051 |  | 0.019 |  | 0.181 | 0.049 | -0.101 | 0 | 0.152
15 | c1cc(OCCN2CCCCC2)cc(-c2n[nH]c3ccc(-c4nnc[nH]4)cc23)c1 | -0.096 |  | -0.275 | -0.043 |  | 0.078 | -0.003 | 0.092 | 0.021 | -0.083
16 | O=C(CCCCCCNC(=O)c1cnc(N(c2ccccc2)c2ccccc2Cl)nc1)NO [citarinostat] | -0.004 |  | 0.306 | 0.054 |  | -0.089 | 0.083 | -0.011 | -0.031 | -0.013
17 | Cc1nc(Nc2ncc(C(=O)Nc3c(C)cccc3Cl)s2)cc(N2CCN(CCO)CC2)n1 [dasatinib] | -0.136 | -0.074 | 0.019 |  |  | -0.148 | 0 | 0.012 | 0.078 | -0.085
18 | Cc1cc(SCc2sc(-c3ccc(C(F)(F)F)cc3)nc2C)ccc1OCC(=O)O | 0.112 | -0.172 | 0.152 |  |  | -0.009 | -0.134 | -0.009 | -0.086 | -0.301
19 | Cc1cccc(-c2[nH]c(C(C)(C)C)nc2-c2ccc3nccnc3c2)n1 | 0.01 | 0.013 | -0.107 |  |  | -0.073 | 0.014 | 0.008 | -0.05 | -0.183
20 | CN1CCC(CNc2ccc3ncc(-c4cccc(OC(F)(F)F)c4)n3n2)CC1 | -0.081 | -0.063 | 0.077 |  |  | 0.103 | -0.134 | 0.03 | 0.01 | 0.054
21 | CNCc1ccc(-c2[nH]c3cc(F)cc4c3c2CCNC4=O)cc1 [rucaparib] | -0.025 |  | 0 | -0.006 |  | 0.01 | -0.034 | -0.194 | -0.034 | 0.136
22 | Nc1ccccc1NC(=O)c1ccc(CNC(=O)OCc2cccnc2)cc1 [entinostat] | 0.075 | -0.023 |  | -0.078 |  | -0.036 | -0.061 | -0.007 | -0.024 | 0
23 | CN1CCN(CCOc2cc(OC3CCOCC3)c3c(Nc4c(Cl)ccc5c4OCO5)ncnc3c2)CC1 [saracatinib] | -0.083 | 0.052 | -0.276 |  |  | -0.025 | 0.047 | -0.005 | 0.044 | 0.108
24 | NC(=O)Nc1cc(-c2cccc(F)c2)sc1C(=O)N[C@H]1CCCNC1 | 0.016 | 0.015 |  | 0.007 |  | -0.008 | 0.061 | -0.028 | 0.076 | 0.123
25 | CCN(CC)Cc1ccc2cc(COC(=O)Nc3ccc(C(=O)NO)cc3)ccc2c1 [givinostat] | 0.037 | -0.226 | 0.199 |  | 0.112 | 0.042 | 0.063 | -0.004 | -0.029 | 
26 | CS(=O)(=O)N1CCN(Cc2cc3nc(-c4cccc5[nH]ncc45)nc(N4CCOCC4)c3s2)CC1 [pictilisib] | -0.038 | -0.249 | -0.249 |  |  | 0.02 | 0.107 | 0.144 | 0.01 | -0.037
27 | O=C(CCCCCCC(=O)Nc1ccccc1)NO [vorinostat] | 0.056 | 0.275 | -0.022 |  |  | -0.032 | -0.128 | -0.049 | -0.03 | -0.064
28 | Cc1cccc(CC(=O)N2CCc3c2ccc(-c2cn(C)c4ncnc(N)c24)c3F)n1 | 0.008 | 0 | 0.045 |  |  | -0.101 | -0.22 | -0.019 | -0.065 | -0.045
